Values joined by “and” are separate entries in the source; they are usually repeats but may differ in a detail not shown here. Equal entries are not always repeated. Some compounds were tested as several samples or in several runs, with calls that do not always agree. Active and inactive are the calls of the source. No stated cut-off is given here; in the data, active means inhibition score above about 11; inactive means the rest.
Assay: S. cerevisiae short- and long-term growth effects – BY4741, OD595, 24 h, dose response (AID 489042)
Conditions: stronger effect = higher value

Structure (SMILES) | inhibition score
Cc1cc2nc3ccc(N(C)C)cc3nc2cc1N | 0 (inactive)
O=C1c2c(O)ccc(O)c2C(=O)c2c(NCCNCCO)ccc(NCCNCCO)c21 | 0 (inactive)
CCN(CC)C(=O)CSc1nnc(-c2cccc(OC)c2)o1 | 0 (inactive)
O=C(Nc1ccc2nc3ccccc3nc2c1)c1ccccc1 | 21 (active)
N#CCc1nn(-c2ccccc2)c2ncnc(N)c12 | 0 (inactive)
[O-][n+]1c2ccccc2[n+]([O-])c2cc(O)ccc21 | 10 (inactive)
CCN(CC)C(=O)c1cccc2nc3ccccc3nc12 | 0 (inactive)
CC(C)OC(=O)c1ccc2nc3ccccc3nc2c1 | 10 (inactive)
COc1ccc2c(c1)c1nnc(SC)nc1n2C | 21 (active)
CCCCCNC(=O)C(=O)C1C(=O)Nc2ccccc21 (centres undefined) | 10 (inactive)
CC(=O)Nc1ccc2nc3ccccc3nc2c1 | 0 (inactive)
O=C(CN1CCN(c2ccccn2)CC1)Nc1ccccc1F | 0 (inactive)
CCn1c2ccccc2c2n[nH]c(=S)nc21 | 0 (inactive)
COc1cccc2nc3cc(C)c(C)cc3nc12 | 10 (inactive)
NC(=O)CSc1nnc(-c2ccc([N+](=O)[O-])cc2)o1 | 0 (inactive)
C=CCOn1c(=O)c(-c2cccs2)[n+]([O-])c2ccccc21 | 0 (inactive)
COc1ccc2nc3ccccc3[n+]([O-])c2c1 | 0 (inactive)
COc1ccc2nc3ccccc3nc2c1N | 10 (inactive)
CSc1nnc(-c2ccc([N+](=O)[O-])cc2)o1 | 0 (inactive)
CNC(=O)c1cccc2nc3ccccc3nc12 | 21 (active)
c1ccc2nc3ccccc3nc2c1 | 21 (active)
COc1ccc2cc(C3CC(c4ccco4)=NN3S(=O)(=O)c3ccccc3)c(Cl)nc2c1 (centres undefined) | 0 (inactive)
CC(C)CSc1nnc2c3ccccc3n(C)c2n1 | 0 (inactive)
C/C(=N\Nc1ncnc2sc(C)c(C)c12)c1ccccn1 | 21 (active)
CCN(CC)C(=O)c1ccc2nc3ccccc3nc2c1 | 0 (inactive)
COc1ccc2nc3ccccc3nc2c1 | 10 (inactive) and 21 (active)
CC(=O)[C@@]1(O)CCC2C3CC[C@H]4C[C@@H](O)CC[C@]4(C)C3CC[C@@]21C (some centres undefined) | 0 (inactive)
C#CCSc1nnc(-c2ccc([N+](=O)[O-])cc2)o1 | 0 (inactive)
C[C@@]12C(=O)OC(=O)[C@]1(C)C1CCC2O1 | 21 (active)
